# Records with an inconclusive call do not appear. A number with no mark means an inactive call. The source made the active and inactive calls. Calls come from the whole dose curve; as a rule, active = well fitted inhibition curve with a large enough effect; inconclusive = small, poorly fitted or top-dose-only effect; inactive = flat fitted curve, though single readings scatter.
# Target: Aldehyde dehydrogenase, mitochondrial (Homo sapiens) (UniProt P05091)
# Experiment: qHTS for Inhibitors of the Aldehyde Dehydrogenase Family (ALDH2) Primary screen (AID 2061308);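 note: plate controls were vehicle for no effect and reference inhibitor for full effect; nearly all actives have a fitted effect of over 55% in size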
# Settings: ALDH2 enzyme inhibition qHTS, 1536-well; series mostly up to 56 µM; activity change, negative = inhibition: at the top concentration
Compound,"activity change, negative = inhibition [%]",Potency
CCc1ccc(NC(=O)c2[nH]c(C)c(C(C)=O)c2C)cc1S(=O)(=O)Nc1ccc(C#N)cc1,-28.8,
Cc1cc(NS(=O)(=O)C2CCN(C(=O)Cc3ccc(Cl)c(Cl)c3)CC2)no1,-13.4,
Cc1ccc(S(=O)(=O)Nc2ccccc2CNc2nc(-c3ccccc3)cs2)cc1,-4.16,
O=C1CCCC2=C1C1(CCCC1)N=C(Nc1nc3cc(Cl)ccc3o1)N2,-6.49,
Cc1ccc(-c2cc(C(=O)Nc3ncco3)c3ccccc3n2)cc1C,17.6,
COC(=O)c1ccc(-c2c(NC(C)=O)sc3c2CCNC3)cc1,-3.95,
Cc1cc(F)ccc1S(=O)(=O)Nc1cnccc1C(=O)Nc1nc(-c2ccccc2)cs1,,inactive
COc1cc(F)c(S(=O)(=O)N2CCN(S(=O)(=O)c3ccco3)CC2)c(F)c1,7.4,
Cc1ccccc1CSc1nc2ncc(Br)cc2[nH]1,-7.48,
Cc1ccc(-c2csc3ncnc(Sc4nnnn4C)c23)cc1,-7.24,
COc1cccc(NC(=S)N2CCN(c3ccc(C(F)(F)F)cc3[N+](=O)[O-])CC2)n1,-11.1,
COc1ccnc(NC(=S)N2CCN(c3ccc4ccccc4n3)CC2)c1,-3.35,
O=S(=O)(c1ccc2c(c1)OCCO2)N1CCN(S(=O)(=O)c2cccs2)CC1,10.6,
CC(C)CCC[C@@H](C)[C@H]1CC[C@H]2[C@@H]3CC=C4C[C@@H](OC(=O)NCCN(C)C)CC[C@]4(C)[C@H]3CC[C@]12C,-6.59,
Cc1ccc(S(=O)(=O)Nc2cc(C)ccc2C(=O)Nc2nc(-c3ccccc3)cs2)cc1,1.25,
Cc1nnc(-c2cnn(C)c2N)n1CCCc1ccccc1,0.592,
Cc1nc(NCc2ccccc2)c2nc(-c3ccccc3)n(CCN3CCCCC3)c2n1,14.5,
C=C1C[C@]23C[C@H]1CC[C@H]2C1=C[C@H]2OC(=O)[C@@](C)([C@H]1[C@@H]3C(=O)O)[C@H]2O,-3.51,
CCOC(=O)C1CCN(C(=O)C2(NC(=O)Nc3ccc(F)cc3F)CCCCC2)CC1,-10.7,
FC(F)(F)c1ccc(-c2nc(NCc3ccc(-c4ccnc(C(F)(F)F)c4)cc3)c3ccccc3n2)cc1,-0.26,

Compound,"activity change, negative = inhibition [%]",Potency
COc1cccc(C2c3c(ncn(-c4cccc(OC)c4)c3=N)Oc3ccc4ccccc4c32)c1 (stereo not given),10.5,
COc1ccc(-c2nnc3n2N=C(c2cc(OC)ccc2OC)CS3)c(OC)c1,16.1,
CN(C)c1oc(-c2cccc3ccccc23)nc1C#N,2.06,
Cc1ccc(CNc2nc(-c3ccccc3C(F)(F)F)nc3ccccc23)s1,-20.1,
C[C@H](N)C(=O)Nc1ccc(Cl)cc1C(=O)c1ccc[nH]1,-0.796,
Fc1ccc(-c2ccc(Nc3nc(-c4ccncc4)nc4ccccc34)cc2F)cc1,-7.62,
C=C1C[C@]23C[C@@]1(O)CC[C@H]2[C@@]12C=C[C@H](O)[C@@](C)(C(=O)O1)[C@H]2[C@@H]3C(=O)O,-4.47,
O=C(OCC#CCSc1nnc(-c2cccc(F)c2)o1)c1ccc(F)cc1,-7.63,
CCc1ccccc1-c1nc(NCc2ccc(-c3cccnc3)cc2)c2ccccc2n1,-12.1,
Cc1cc(C)n2ncc(C(=O)Nc3ccc(C(C)(C)C)cc3)c2n1,4.74,
O=S1(=O)N=C(Oc2ccc(-c3ccccc3)cc2)c2ccccc21,-6.29,
N[C@@H](Cc1ccccc1)C(=O)Nc1ccc(Cl)cc1C(=O)c1ccc[nH]1,0.417,
O=C1CCc2cc(S(=O)(=O)Nc3cccc(C(F)(F)F)c3)ccc2N1,-19,
Cn1c(=O)c2c(nc(CN3CCN(C(=O)C4CC4)CC3)n2Cc2ccccc2Cl)n(C)c1=O,2.68,
Cc1cc(N[S+](=O)([O-])c2cc3c(cc2Cl)CCC(=O)N3)ccc1Br,-12.3,
O=C(Nc1ccc2ccccc2c1)Nc1nnc(-c2ccc(Cl)cc2Cl)s1,4.14,
N#Cc1c(Cl)cccc1Oc1ccc([S+](=O)([O-])N2CCN([S+](=O)([O-])c3c(F)cccc3F)CC2)cc1,-11.2,
C=C[C@H](/C=C\c1ccc(O)cc1)c1ccc(O)cc1,5.54,
O=C(CSc1ccccc1)Nc1nnc(COc2ccc(Cl)cc2)s1,-13.4,
COc1cc(O)c(C(CC(=O)N2CCCCC2)c2ccc3c(c2)OCO3)c(OC)c1 (stereo not given),-6.59,

# From PubChem BioAssay (NCATS)
